The whole screen tested about 3,600 compounds, of which about 900 (25%) were called active. No rule for the calls is given here. A selection follows. Entries that show only a call come without a potency. Potency and affinity values are given separately.
The compounds below were run against Protein Tat (Human immunodeficiency virus type 1 group M subtype B (isolate HXB2)) (UniProt P04608) (assay: HIV-1 Tat–TAR interaction blockers – biochemical, fluorescence polarization, FAM-labeled TAR RNA, counter-screen for Vif-APOBEC3G degradation inhibitor project, dose response (AID 1117361)). Settings: Tat-TAR RNA binding; series mostly up to 100 µM.
In the case of `CCOc1ccc(OCCOc2cccc(C(F)(F)F)c2)cc1`, the outcome is reported as “inactive”.
In the case of `Cn1c(CN2CCOCC2)nc2cc(NC(=O)c3ccc(F)cc3)ccc21`, the outcome is reported as “inactive”.
`O=C1N=C(N2CCOCC2)SC1=Cc1ccco1` was tested, and the outcome was “inactive”.
In the case of `COc1cccc(/C=C2\SC(N)=NC2=O)c1OS(=O)(=O)c1ccccc1`, the outcome is reported as “inactive”.
`C/C(=C1\SC(N2CCOCC2)=NC1=O)c1ccccc1` was tested, and the outcome was “inactive”.
For `COc1cccc(-c2nc3n(n2)C(c2cccs2)C(C(=O)Nc2cccnc2)=C(C)N3)c1` (stereo not given), the outcome was “inactive”.
`O=C(CCc1ccccc1)NNC(=S)NCCc1ccccc1` was tested, and the outcome was “inactive”.
`Cc1cc(C(C)(C)C)ccc1OCCN(C)C` was tested, and the outcome was “inactive”.
For `COCCn1c(Sc2ccc(C)cc2)nc2c1c(=O)[nH]c(=O)n2C`, the outcome was “inactive”.
For `Nc1nc(Cl)cc(N2CCC(c3cc(-c4ccc(Cl)cc4Cl)n[nH]3)CC2)n1`, the outcome was “inactive”.
For `CCOC(=O)N1CCN(S(=O)(=O)c2ccc3c(c2)C(C)C(=O)N3)CC1` (stereo not given), the outcome was “inactive”.
For `O=C(Nc1ccc2oc(=O)ccc2c1)c1ccc(-c2ccc(Cl)cc2)o1`, the outcome was “inactive”.
In the case of `COc1cccc(/C=N/n2c(N)c(S(=O)(=O)c3cccs3)c3nc4ccccc4nc32)c1`, the outcome is reported as “inactive”.
`COc1ccc(S(=O)(=O)N2CCN(C(=O)c3cc(-c4ccccc4OC)n[nH]3)CC2)cc1` was tested, and the outcome was “inactive”.
With `CCCN(C(=S)Nc1ccccc1)C1CCS(=O)(=O)C1` (stereo not given) the outcome was “inactive”.
With `COc1cccc(C2NC(=O)NC(O)(C(F)(F)F)C2C(=O)c2cccnc2)c1OC` (stereo not given) the outcome was “inactive”.
In the case of `CCn1c(COc2ccc3c(c2)OCO3)nnc1SCC(=O)c1ccc(Cl)cc1`, the outcome is reported as “inactive”.
With `Nc1cccc(-c2nc3ccc(N)cc3s2)c1` the outcome was “inactive”.
With `Cc1[nH]n(-c2nc(-c3ccccc3F)cc(=O)[nH]2)c(=O)c1CCO` the outcome was “inactive”.
With `NC(=O)C1Cc2ccccc2CN1C(=O)c1nn(Cc2ccccc2)c(=O)c2ccccc12` (stereo not given) the outcome was “inactive”.
With `COc1ccc(/C=N/NC(=O)CN2CCN(Cc3ccccc3)CC2)cc1Br` the outcome was “inactive”.
In the case of `COc1ccc(C2Nc3ccccc3C(=O)N2c2ccc(Cl)cc2)cc1Cn1cc([N+](=O)[O-])cn1` (stereo not given), the outcome is reported as “inactive”.
`Cc1ccc(S(=O)(=O)N=Nc2c(O)[nH]c3ccccc23)cc1` was tested, and the outcome was “inactive”.
With `CN(C)c1ccc(/C=N\NC(=O)c2csnn2)cc1` the outcome was “inactive”.
In the case of `CCC(Cc1ccccc1)NC(=O)C1CCN(S(=O)(=O)c2c(C)noc2C)CC1` (stereo not given), the outcome is reported as “inactive”.
For `COc1ccc(S(=O)(=O)N2CCC(C(=O)NCc3ccco3)CC2)cc1`, the outcome was “inactive”.
For `COc1ccc(OCCNS(=O)(=O)c2ccccc2)cc1`, the outcome was “inactive”.
`CN1CCN(c2ccccc2NC(=O)C(Cc2ccccc2)n2cccc2)CC1` (stereo not given) was tested, and the outcome was “inactive”.
In the case of `CCCCNC(=O)c1onc(CSc2cccc(OCC)c2)c1C(=O)O`, the outcome is reported as “inactive”.
`COc1cccc(Cn2nnc(C(=O)NCCc3ccc(Cl)cc3)c2N)c1` was tested, and the outcome was “inactive”.

Reference: PubChem BioAssay AID1117361 (Southern Research Institute, 2015)
